Bioassay records from PubChem.
An excerpt weighted towards active compounds, which were near 3.3% of everything screened.
SMARCA2 act = increases SMARCA2 function in MMTV reporter cells; MG213 cells, MMTV-luciferase reporter, dexamethasone, overnight; activation, % at 9.1 µM; hit rate 1% among 370,000; AID 652017; in the data active means activation above about 7.8%;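 further: 0% = vehicle wells and 100% = reference activator wells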
697 NFkB inh = lowers PMA/ionomycin-induced NF-kB signal in 697 B cells | 697 B-cell NF-kB luciferase reporter, 16 h | inhibition, % at 4 µM | hit rate 0.33% among 330,000 | AID 435022; in the data active means inhibition above about 35%
Jurkat NFkB inh = lowers PMA/ionomycin-induced NF-kB signal in Jurkat cells; PMA/ionomycin-induced NF-kB luciferase reporter, luminescence; inhibition, % at 4 µM; hit rate 0.53% among 330,000; AID 435003; in the data active means inhibition above about 50%
Gli-Sufu block = Gli-Sufu pathway antagonism; Sufu-KO-LIGHT fibroblasts, Gli luciferase reporter luminescence; inhibition, % at 5 µM; hit rate 0.74% among 340,000; AID 588413;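 active means inhibition above about 55%, limit read from the data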;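 further: 0% = DMSO-treated cells and 100% = wells with medium but no cells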
esBAF inh = inhibitors of esBAF chromatin remodeling in mouse ES cells. Bmi1-luciferase knock-in reporter, 24 h; 100% = twice the neutral-well signal. reporter increase, % at 12.5 µM. hit rate 2% among 350,000; in the data active means activation above about 40%; inconclusive means no clear call, values can overlap the other calls;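 further: 0% = median of the plate's neutral control wells and 100% = double that signal; a rise in the Bmi1 reporter signal indicates esBAF inhibition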
SMARCA2 act conf = confirmation of SMARCA2 (BRM) function activators; shares compounds with SMARCA2 act; MG213 cells, MMTV-luciferase with dexamethasone, luminescence, overnight; MG213 cells expressing E1A, Rb sequestered; DMSO wells 0%, reference activator 100%; activation, % at 9.1 µM; hit rate 30% among 3,500; AID 652260;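 active means activation above its plate's cutoff, the mean activation of tested wells plus 3 SD, cut at about 7.9% in these data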
VP16 Luc act = GAL4-VP16 reporter activation counter-screen. HEK293 GAL4-VP16 pG5luc reporter, luciferase luminescence; scaled: DMSO wells 0%, SAHA wells 100%. AID 686939. shares compounds with SMARCA2 act. activation, % at 9.1 µM. hit rate 41% among 3,500;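 active means activation above the solvent-only control well mean plus 3 SD, averaged across control plates, cut at about 5.2% in these data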
Numbers without * were called inactive; ? = inconclusive; · = no result shown; ! = a repeat was not active.

SMILES | SMARCA2 act | 697 NFkB inh | Jurkat NFkB inh | Gli-Sufu block | esBAF inh | SMARCA2 act conf | VP16 Luc act
Cc1ccc(S(=O)(=O)N[C@H]2CC[C@H](CCNC(=O)c3ccc4c(c3)OCO4)O[C@H]2CO)cc1 | · | · | · | · | -2 | · | ·
N#Cc1c2n(c3c(=O)[nH]cnc13)CCCC2 | 9.3* | -12 | 5 | 3 | -11 | -5 | -1
CC(=O)Nc1cccc(/C(C)=N/NC(=O)c2ccc(O)cc2)c1 | 8.1* | 5 | 0 | -3 | -16 | 3 | 1
CCOC(=O)C1(Cc2cccc(OC)c2)CCCN(C(=O)CCc2cccnc2)C1 (configuration not stated) | 9.3* | -33 | -63 | -4 | · | 7 | 7.9*
C[C@H](CO)N1C[C@H](C)[C@H](CN(C)CC2CC2)Oc2ccc(NC(=O)Cc3cn(C)c4ccccc34)cc2CC1=O | · | · | · | · | -6 | · | ·
CCc1ccc(OCC(=O)O/N=C(\N)c2ccccn2)cc1 | -3 | · | · | -58 | · | · | ·
COc1ccc(-c2nc3ccc([N+](=O)[O-])cc3o2)cc1 | 3 | -66 | -115 | -98 | · | · | ·
O=C(O)C(=O)/C(=C\c1ccc([N+](=O)[O-])cc1)c1ccc2ccccc2n1 | 8.7* | -44 | -69 | -42 | · | 3 | 11*
S=c1[nH]nc(Nc2cccc3ccccc23)s1 | 11* | -13 | 6 | 2 | · | 3 | 1
CCCCn1c(CN(Cc2ccccc2)Cc2ccccc2)nc2c1c(=O)n(C)c(=O)n2C | 9.8* | -21 | 24 | -2 | -1 | 0 | 0
COc1ccc(CCN2CC(C(=O)NCCc3ccccc3)CC2=O)cc1OC (configuration not stated) | 8.7* | -36 | -18 | -12 | 25 | 3 | 3
CCCNC(=O)N1C[C@@H](C)[C@@H](OC)CN(C)C(=O)c2ccc(NS(=O)(=O)CC(F)(F)F)cc2OC[C@H]1C | · | · | · | · | -1 | · | ·
CC(/C=N/NC(=O)c1cccs1)=C\c1ccco1 | 9.2* | -18 | 10 | -16 | 98* | 9.3* | 12*
O=C(O)c1ccc(N/N=C/C=C/c2ccccc2)cc1 | 8.0* | -204 | -98 | -41 | 37 | 4 | 17*
O=C(COC(=O)c1cccnc1Cl)c1ccc(F)cc1 | -1 | -31 | -11 | 5 | · | · | ·
CCNC(=O)C[C@@H]1CC[C@H]2[C@@H](COC[C@@H](O)CN2C(=O)C2CC2)O1 | · | · | · | · | 3 | · | ·
CNC(=S)NNC(=O)c1sc2cc(C(F)(F)F)cnc2c1-c1ccccn1 | 8.0* | 7 | 8 | 11 | · | 1 | 2
Cc1ccc(SCC(=O)NNC(=O)c2ccccc2)cc1C | 9.6* | 17 | -4 | -15 | -7 | -4 | -2
O=C(CC1CC2CCC1C2)NC1CCCCCCC1 (configuration not stated) | 9.5* | -36 | -29 | -27 | 60* | 5 | 4
c1ccc(-n2nnc(-c3nccs3)n2)cc1 | 6 | -116 | -99 | -86 | 1 | · | ·
C#CCn1c2ccccc2c2nc3ccccc3nc21 | 9.3* | -44 | -31 | -34 | ? | 5 | 3
CC(C)CC#Cc1ccc2c(c1)O[C@@H](CN(C)C(=O)c1ccncc1)[C@@H](C)CN([C@@H](C)CO)S2(=O)=O | · | · | · | · | 11 | · | ·
CC(C)CC#Cc1ccc2c(c1)O[C@H](CN(C)C(=O)c1cccc(F)c1)[C@H](C)CN([C@H](C)CO)S2(=O)=O | · | · | · | · | 4 | · | ·
COc1ccc(-c2cc(NC=O)c3ncc(-c4ccc(OC)c(OC)c4)n3c2)c(OC)c1 | 11* | · | · | · | -25 | 17* | 11*
Cc1cccc(NC(=S)NC(=O)C2CC2)c1 | · | -13 | -12 | · | 22 | · | ·
SMILES | SMARCA2 act | 697 NFkB inh | Jurkat NFkB inh | Gli-Sufu block | esBAF inh | SMARCA2 act conf | VP16 Luc act
Cc1c(C)c2ccc(OCC(=O)Nc3ccccn3)cc2oc1=O | 12* | 0 | -37 | -62 | -39 | 6 | 5.6*
COC(=O)c1ccc(NC(=O)CCOc2ccccc2)cc1 | -3 | 3 | -12 | -9 | · | · | ·
CS(=O)(=O)Nc1cccc(-c2cc(NC=O)c3ncc(-c4ccc(F)c(Cl)c4)n3c2)c1 | 9.1* | · | · | · | 12 | 6 | 2
S=C(NCCc1ccccc1)NC1CCC(NC(=S)NCCc2ccccc2)CC1 (configuration not stated) | 0 | 16 | -6 | 8 | -8 | · | ·
COc1cccc(S(=O)(=O)Nc2ccc3c(c2)[C@H]2C[C@H](CC(=O)N(C)C)O[C@H](CO)[C@H]2O3)c1 | · | · | · | · | -11 | · | ·
COc1ccc(-c2cnc3c(NC=O)cc(-c4ccccc4)cn23)cc1OC | 14* | · | · | · | -39 | 10* | 6.1*
COc1cccc(Nc2nc(-c3sc(NC(=O)CC(C)C)nc3C)cs2)c1 | 0 | -1 | 3 | -9 | 0 | · | ·
O=C(OC1CCOC1=O)c1ccc2ncsc2c1 (configuration not stated) | 12* | 13 | -6 | 0 | 4 | 0 | 0
CCOC(=O)c1c(NC(C)=O)sc2c(OCC(O)CNC(C)(C)C)c(Br)ccc12 (configuration not stated) | 11* | -12 | 6 | 22 | -6 | 8.7* | 2
c1cncc(Nc2nc(-c3ccncc3)cs2)c1 | -1 | 23 | -7 | -25 | 4 | · | ·
CCCCC(=O)Nc1cccc(-c2nnc(-c3ccccc3)o2)c1 | 2 | -42 | -23 | -42 | 7 | · | ·
CCCNC(=O)[C@H]1[C@H](CO)[C@H]2Cn3c(cccc3=O)[C@@H]1N2S(=O)(=O)c1ccccc1C | · | · | · | · | 1 | · | ·
COc1ccc(OC)c(/C=C/c2ccc3cccc(O)c3n2)c1 | 9.1* | -24 | 9 | · | · | -16 | 13*
O=C(CN1C(=O)CSc2ccccc21)NC1CCCC1 | 8.3* | -11 | -10 | -5 | 0 | 0 | 0
C[C@H](CO)N1C[C@H](C)[C@H](CN(C)Cc2ccc(Oc3ccccc3)cc2)Oc2ccc(NS(=O)(=O)c3ccc(Cl)cc3)cc2C1=O | · | · | · | · | -2 | · | ·
COc1ccc(C(=O)N/N=C/c2ccc(N3CCOCC3)s2)cc1OC | 8.4* | 0 | 3 | -13 | 5 | -2 | -1
Fc1ccc2nc3[nH]c4ccccc4c3nc2c1 | 13* | -170 | -106 | -89 | 35 | 17* | 13*
Cc1ccc(/C=N/NC(=O)CSc2nc3ccccc3c(=O)n2-c2ccccc2)s1 | -4 | 2 | 39 | 0 | · | · | ·
CCCNC(=O)[C@@H]1[C@@H](CO)[C@@H]2Cn3c(ccc(-c4ccccc4F)c3=O)[C@H]1N2S(C)(=O)=O | · | · | · | · | 6 | · | ·
COc1ccccc1N1CCN(C2=Nc3cccc4cccc2c34)CC1 | 9.2* | -119 | -48 | -25 | 38 | 22* | 6.5*
O=C(Nc1cccc2ccccc12)c1cn(-c2ccccc2)nc1-c1cccs1 | · | 19 | -4 | 3 | · | · | ·
OCC1OC(n2cnc3c(NCCc4ccccc4)ncnc32)C(O)C1O (configuration not stated) | 11* | 7 | -20 | -17 | 36 | 5 | 7.8*
